Out of some 360,000 compounds screened, about 11,000 (3.1%) were called active. Entries that show only a call come without a potency. Inconclusive results (about 4%) are left out. The call rests on the fitted dose curve; in most records, active means well fitted inhibition curve with a large enough effect; inconclusive means small, poorly fitted or top-dose-only effect; inactive means no such curve, though single readings can be large or run the other way. The sample as a whole holds a higher share of actives than the screen did.

Results on 103 compounds are retold here after PubChem BioAssay AID485364 (National Center for Advancing Translational Sciences (NCATS), 2010).
Potency means the concentration at half of the fitted maximal effect.

This test has as its target Schistosoma mansoni thioredoxin glutathione reductase (TGR) (UniProt Q962Y6). In words: qHTS Assay for the Inhibitors of Schistosoma Mansoni Peroxiredoxins. Further: nearly all actives have a fitted effect of over 60% in size. The note with it: purified TGR, DTNB reduction, TNB absorbance 405 nm; series mostly up to 114 µM. A digest of the protocol: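 TGR 20 nM + NADPH 100 uM (dispensed conc.), cpd preinc 15 min RT; start with NADPH (500 uM addition) then DTNB (15 mM addition). Kinetic TNB absorbance, 405 nm filter. Four-parameter Hill fit across titration.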
Consider `CC1(C)Cc2ccccc2-c2[nH]c(=S)[nH]c(=O)c21`, for which the Potency result was “inactive”. In the case of `CCN(Cc1ccccc1)S(=O)(=O)c1ccc2c(c1)CCCN2C(C)=O` it was “inactive”; in that of `O=C(O)CCC(=O)N(Cc1cccs1)Cc1cccs1`, “inactive”. In the case of `COC(=O)N(NC(=O)C(O)(C(C)C)C(C)C)c1ccccc1`, the Potency entry is “inactive”. The result for `CCOC(=O)C1(CCc2ccccc2)CCN(Cc2ccco2)CC1` reads “inactive”; that for `CC(C)(C)n1cnnc1Sc1ccc([N+](=O)[O-])cn1`, “inactive”; that for `COc1ccccc1CNC(=O)c1ccccc1NC(=O)c1nsc2ccccc12`, “inactive”.

For the compound `CCOC(=O)C1CCCN(C(=O)c2ccc(-n3ccc4ccccc43)s2)C1` (stereo not drawn), the Potency entry is “inactive”. The result for `Cc1ccc(Cl)cc1-c1ccc(/C=N/n2cnnc2)o1` reads “inactive”. The result for `Cc1cccc(C2CC(=O)Oc3c2c(=O)n(C)c2ccccc32)c1` (stereo not drawn) reads “inactive”; that for `CCn1c2ccccc2c2cc(CN3CCN(Cc4cccc(Cl)c4)CC3)ccc21`, “inactive”.

Turning to `CC(=O)Nc1ccc(S(=O)(=O)N2CCn3cccc3C2C)cc1` (stereo not drawn), the Potency is 44.7 µM (active). In the case of `Cc1nnc(SCc2cc(=O)c3cc(F)ccc3[nH]2)n1C` it was “inactive”. In the case of `COc1ccc(CNC(=O)C2=Cc3cccc(OC)c3OC2)cc1OC` it was “inactive”; in that of `O=C1CSC(=S)N1c1ccc(O)cc1`, “inactive”. The result for `O=C(NN1C(=O)C2C3C=CC(O3)C2C1=O)c1ccccc1` (stereo not drawn) reads 20 µM (active); that for `COc1ccc(NC(=O)N2CCCn3nc(C)cc32)cc1OC`, “inactive”; that for `COc1ccc(C2C(C(C)=O)=C(O)C(=O)N2c2nccs2)cc1` (stereo not drawn), “inactive”. In the case of `CCS(=O)(=O)N1CCC(n2c(C)nc3cccnc32)CC1`, the Potency result is “inactive”. The result for `CCOC(=O)c1ccc(NC(=O)c2c(NCc3cccs3)sc3c2CCCC3)cc1` reads “inactive”; that for `O=C(Nc1ccc(Oc2ccccc2)cc1)C1CCN(S(=O)(=O)c2ccc(Cl)cc2)CC1`, “inactive”; that for `Brc1ccc(CSc2ccc(-c3ccco3)nn2)cc1`, 17.8 µM (active). With `CCOC(=O)c1c(NC(=O)COc2cc(C)ccc2C(C)C)sc(C)c1C`, the Potency result was “inactive”. The result for `Cc1[nH]c(=O)c(C(=O)/C=C/c2ccccc2)c2c1CCCC2` reads 35.5 µM (active).

In the case of `O=C(CC(Cc1ccccc1)C(=O)O)NCCc1ccc2c(c1)OCO2` (stereo not drawn), the Potency result was “inactive”. The result for `CC(C)c1ccc2oc(-c3cc(NC(=O)c4cccs4)ccc3Cl)nc2c1` reads “inactive”; that for `CCCn1c2ccccc2c2cnn(CC(=O)N(C)c3ccccc3CC)c(=O)c21`, “inactive”. The result for `O=C(CN1C(=O)COc2ccc(S(=O)(=O)N3CCOCC3)cc21)N1CCN(c2cccc(Cl)c2)CC1` reads “inactive”; that for `O=C(COc1ccc(Cl)cc1)Nc1ccc2c(c1)OCO2`, “inactive”; that for `Cc1cc(=O)[nH]c(N/N=C/c2ccc3c(c2)OCCO3)n1`, 39.8 µM (active). On to `CC(=O)Nc1ccc(NS(=O)(=O)c2ccc3c(c2)NC(=O)CC(=O)N3)cc1`, for which the Potency result is “inactive”. In the case of `CC(/C=N/NC(=O)c1cc(-c2ccc3ccccc3c2)n[nH]1)=C\c1ccco1` it was “inactive”; in that of `CCC(=NCc1ccco1)c1c(O)n(Cc2ccccc2)c(=O)[nH]c1=O`, 28.2 µM (active). The result for `Cc1nnc(SCC(=O)NC2CCCC2)s1` reads “inactive”. The result for `COc1ccc(NC(=O)CSc2nccn2C2CCCC2)cc1OC` reads “inactive”; that for `CCOC(=O)C1(C)NC(c2ccco2)C2C(=O)N(c3ccccc3)C(=O)C21` (stereo not drawn), “inactive”; that for `CCc1cc2c(cc3c(=O)n(CC(=O)NCc4cccc(Cl)c4)nc(CC)n32)s1`, “inactive”.

As to `COc1ccc(-n2c(SCC(=O)Nc3ccc(Cl)c(C)c3)nc3n[nH]c(C)c3c2=N)cc1`, the Potency result is “inactive”.

With `Cc1cc(NC(=O)CCC(=O)N(CC(=O)NC2CCCC2)c2ccc(F)cc2)no1`, the Potency entry is “inactive”. The result for `CC(=O)Nc1ccc(S(=O)(=O)NC2(C(F)(F)F)C(=O)NC(C)=C2C#N)cc1` (stereo not drawn) reads 39.8 µM (active).

Consider `Cc1onc(-c2c(Cl)cccc2Cl)c1C(=O)c1c[nH]c(C(=O)NC2CC2)c1`, for which the Potency entry was “inactive”. The result for `COc1ccccc1CNc1nccn(-c2ccc(F)cc2)c1=O` reads “inactive”; that for `COc1ccccc1-c1cc2nc(C)c(CCC(=O)O)c(C)n2n1`, “inactive”.

In the case of `O=C(NCc1ccco1)c1cccn2c(=O)c3c4c(sc3nc12)CCCC4`, the Potency is 12.6 µM (active). `CC(=O)N1CCCc2cc(S(=O)(=O)N3CCC(C(=O)NCc4ccc(F)cc4)CC3)ccc21`: the Potency entry was “inactive”. The result for `CC1=C(C(N)=O)C(c2ccc3c(c2)OCO3)n2nc(-c3cccc(C)c3)nc2N1` (stereo not drawn) reads 0.251 µM (active); that for `CCOC(=O)C1(Cc2ccccc2C)CCCN(C(=O)CCc2c(C)noc2C)C1` (stereo not drawn), “inactive”. For `CCOC(=O)N1CCc2c(sc3c2c(=O)n(Cc2ccccc2)c(=O)n3CC(=O)Nc2cccc(C)c2)C1`, the Potency result is “inactive”.

For `CCOc1ccc(CN(CCCl)CCCl)cc1C(=O)OC`, the Potency was 14.1 µM (active).

In the case of `Cn1c(=O)n(Cc2c(F)cccc2Cl)c(=O)c2c1nc1n2CCN1c1ccc(F)cc1`, the Potency entry was “inactive”.

Consider `CCCCc1nn2c(=O)cc(COC(=O)c3ccc(NC(=O)c4ccccc4C)cc3)nc2s1`, for which the Potency entry was “inactive”. For `CSc1sc(C(=O)NC(=O)NCc2cccnc2)c(C)c1-c1ccon1`, the Potency result is “inactive”.

For the compound `CCOC(=O)N1CCN(CC(=O)c2c(C)[nH]c3ccccc23)CC1`, the Potency is 35.5 µM (active). With `Cc1ccc(NC(=O)C2CCN(S(=O)(=O)c3cc(-c4noc(C)n4)ccc3C)CC2)c(C)c1`, the Potency entry is “inactive”. In the case of `Cc1cc(SCc2c(F)cccc2Cl)nc(=O)[nH]1` it was “inactive”; in that of `Cc1ccccc1C(=O)Nc1cc(C)c(O)c(-c2nc3ccccc3o2)c1`, “inactive”. In the case of `CC1CCN(CC(=O)c2c[nH]c3ccccc23)CC1` it was “inactive”. The result for `COc1ccccc1C(=O)NN1C(=O)C2C3C=CC(O3)C2C1=O` (stereo not drawn) reads 17.8 µM (active); that for `O=C(CCCCCn1c(=O)[nH]c2ccccc2c1=O)NCCc1c[nH]c2ccccc12`, “inactive”.

As for `CCN(C(=O)Cn1cnc2sc(C)c(S(=O)(=O)N3CCN(c4ncccn4)CC3)c2c1=O)c1ccccc1F`, the Potency result was “inactive”.

As for `COC(=O)c1ccc(NC(=O)CCc2c(C)nc3c(c(C)nn3-c3ccc(C)cc3)c2C)cc1`, the Potency result was “inactive”.

For `COc1cc(C2C(C(=O)c3ccco3)=C(O)C(=O)N2c2cc(C)on2)ccc1OCc1ccccc1` (stereo not drawn), the Potency entry is “inactive”. The result for `COc1cc(-n2c(C)nc3cc(C(=O)NCc4ccco4)ccc32)cc(OC)c1OC` reads “inactive”. In the case of `COc1ccc(S(=O)(=O)N(CC(=O)NCc2ccco2)c2ccc(F)cc2)cc1` it was “inactive”; in that of `COc1ccc(C(=O)NCC(=O)N/N=C/c2ccc([N+](=O)[O-])o2)cc1OC`, 17.8 µM (active).

As for `Cc1ccc(NC(=O)c2cc(S(=O)(=O)NCCC3=CCCCC3)ccc2F)cc1C`, the Potency result is “inactive”. In the case of `COc1ccc(CCN2C(=O)CC(N3CCC(C(N)=O)CC3)C2=O)cc1OC` (stereo not drawn) it was 3.16 µM (active). In the case of `Clc1cc(-c2ccc(/C=N/n3cnnc3)o2)ccc1Br` it was “inactive”; in that of `COc1ccc2c(c1OC)C(=O)OC2Nc1nc(-c2ccccc2)cs1` (stereo not drawn), 3.16 µM (active). The result for `CCOc1ccc(N2C(=O)CSC2=NC#N)cc1` reads “inactive”; that for `COc1ccc(NC(=O)CSc2nccn2Cc2ccc3c(c2)OCO3)cc1`, “inactive”. `CCN1CCN(CCCNC(=O)c2cnn(-c3ccc(C)cc3C)c2C2CCN(C(=O)OC(C)(C)C)CC2)CC1`: the Potency result was “inactive”. For the compound `O=C(CSc1nc(-c2cccc(F)c2)[nH]c1-c1ccccc1)Nc1ccc2c(c1)OCO2`, the Potency result was “inactive”. In the case of `COC(=O)[C@@]12CCCN1[C@H](c1ccc(-c3ccc(F)cc3)c(OC)c1)[C@H]1C(=O)N(C)C(=O)[C@H]12` it was “inactive”; in that of `CSc1ccc(C2c3c(oc4ccccc4c3=O)C(=O)N2CCCN2CCOCC2)cc1` (stereo not drawn), “inactive”; in that of `Cc1nnsc1S(=O)(=O)Cc1ccccc1Cl`, “inactive”.

Take `CCCn1c2ccccc2c2cnn(CC(=O)NCCCOC(C)C)c(=O)c21`: the Potency result was “inactive”.

For `CCC(C(=O)Nc1cc(OC)ccc1OC)n1c(=O)c(C(F)(F)F)nc2ccccc21` (stereo not drawn), the Potency entry was “inactive”. In the case of `Cc1ccc(Cl)cc1NC(=O)CCS(=O)(=O)c1ccc(Br)s1` it was “inactive”; in that of `CN(C)CC1Oc2ccccc2OC1(O)c1ccccc1` (stereo not drawn), 0.355 µM (active). Regarding `COC(=O)c1ccc(NC(=O)c2cccc3c2C(=O)N(C2CCCCC2)C3)cc1`, the Potency entry is “inactive”.

As for `O=C(c1cccc([N+](=O)[O-])c1)N1CCN(C(=O)c2ccco2)CC1`, the Potency entry was “inactive”. With `CCOC(=O)c1ccc(NC(=O)CC2C(=O)N(c3cccc(OC)c3)C(=O)N2C2CCCCC2)cc1` (stereo not drawn), the Potency entry is “inactive”. The result for `CC(=O)Nc1ccc2nc(SCCOc3cc(C)cc(C)c3)sc2c1` reads “inactive”. The result for `COc1ccc(-c2c3c(=O)n(C)c(=O)n(C)c3c3c(C)nc4ccccc4n23)cc1` reads “inactive”; that for `Cc1ccc(-c2nc(CS(=O)CC(=O)N3CCN(c4ncccn4)CC3)c(C)o2)cc1` (stereo not drawn), 7.08 µM (active); that for `CC(=O)N1c2ccc(S(=O)(=O)N3CCCCCC3)cc2CC1C(=O)NCc1ccccc1C` (stereo not drawn), “inactive”. In the case of `CCN(CC)C(=O)CSc1nc2cc3c(cc2c(=O)n1CCCC(=O)NCc1ccc2c(c1)OCO2)OCO3` it was “inactive”; in that of `Cc1ccc(-c2nc(CSCC(=O)NC3CCN(Cc4ccccc4)CC3)c(C)o2)cc1`, “inactive”. On to `CCOCCCn1c(SCC(=O)Nc2ccc(CC)cc2)nc2ccccc2c1=O`, for which the Potency entry was “inactive”. In the case of `Cc1cccc(C(=O)N2c3nc(-c4ccco4)nn3C3(CCCCC3)[C@@H]3CCCC[C@@H]32)c1` it was 35.5 µM (active); in that of `COc1ccc(NC(=O)C2CCCN(S(=O)(=O)c3c(C)[nH]c(=O)[nH]c3=O)C2)c(OC)c1` (stereo not drawn), “inactive”; in that of `Cn1cnnc1Sc1ccc(S(C)(=O)=O)cc1[N+](=O)[O-]`, 35.5 µM (active). Turning to `Cc1ccc(-c2cc(N)n(Cc3cccc(Cl)c3)n2)cc1`, the Potency result was “inactive”. The result for `CC(=O)c1ccc(NC(=O)c2nc(-c3ccc(C)cc3)n3c2CCCCC3)cc1` reads “inactive”; that for `COC(=O)c1ccc(CSc2nnc(N)s2)o1`, “inactive”.

On to `CCc1ccc(NC(=O)c2cnc3c(-c4ccccc4)c(C)nn3c2C)cc1`, for which the Potency result was “inactive”. As for `Cc1cccc(CC(=O)N2CC(=O)Nc3ccc(F)cc3C2c2ccccc2)c1` (stereo not drawn), the Potency entry was “inactive”.

Consider `CCOc1ccc(N2C(=O)CC(N(CCc3ccc(OC)c(OC)c3)C(=S)Nc3ccccc3)C2=O)cc1` (stereo not drawn), for which the Potency result was “inactive”. For the compound `O=C(COC(=O)CCC(=O)c1cccs1)NCc1ccco1`, the Potency is 25.1 µM (active). In the case of `CC(C)c1ccc(NC(=O)Cn2c3ncccc3c(=O)n2-c2ccccc2)cc1` it was “inactive”. In the case of `COc1ccc(OCCCC(=O)Oc2ccc(OC)cc2)cc1` it was “inactive”. As for `COc1ccc(C(=O)CC2C(=O)N(C)C(=O)N(C)C2=O)cc1`, the Potency was 25.1 µM (active).
